From ChEMBL document CHEMBL2218924, “A broad activity screen in support of a chemogenomic map for kinase signalling research and drug discovery” (Biochem J, 2013)

Key:
[1] = target: Ephrin type-A receptor 5 (Homo sapiens) (UniProt P54756); conditions: at 1 µM
[2] = target: Ephrin type-A receptor 5 (Homo sapiens) (UniProt P54756); conditions: at 10 µM
[3] = target: Ephrin type-A receptor 7 (Homo sapiens) (UniProt Q15375); conditions: at 1 µM
[4] = target: T1, Ephrin type-B receptor 1 (Homo sapiens) (UniProt P54762); conditions: at 1 µM
T1 sequence (whole entry): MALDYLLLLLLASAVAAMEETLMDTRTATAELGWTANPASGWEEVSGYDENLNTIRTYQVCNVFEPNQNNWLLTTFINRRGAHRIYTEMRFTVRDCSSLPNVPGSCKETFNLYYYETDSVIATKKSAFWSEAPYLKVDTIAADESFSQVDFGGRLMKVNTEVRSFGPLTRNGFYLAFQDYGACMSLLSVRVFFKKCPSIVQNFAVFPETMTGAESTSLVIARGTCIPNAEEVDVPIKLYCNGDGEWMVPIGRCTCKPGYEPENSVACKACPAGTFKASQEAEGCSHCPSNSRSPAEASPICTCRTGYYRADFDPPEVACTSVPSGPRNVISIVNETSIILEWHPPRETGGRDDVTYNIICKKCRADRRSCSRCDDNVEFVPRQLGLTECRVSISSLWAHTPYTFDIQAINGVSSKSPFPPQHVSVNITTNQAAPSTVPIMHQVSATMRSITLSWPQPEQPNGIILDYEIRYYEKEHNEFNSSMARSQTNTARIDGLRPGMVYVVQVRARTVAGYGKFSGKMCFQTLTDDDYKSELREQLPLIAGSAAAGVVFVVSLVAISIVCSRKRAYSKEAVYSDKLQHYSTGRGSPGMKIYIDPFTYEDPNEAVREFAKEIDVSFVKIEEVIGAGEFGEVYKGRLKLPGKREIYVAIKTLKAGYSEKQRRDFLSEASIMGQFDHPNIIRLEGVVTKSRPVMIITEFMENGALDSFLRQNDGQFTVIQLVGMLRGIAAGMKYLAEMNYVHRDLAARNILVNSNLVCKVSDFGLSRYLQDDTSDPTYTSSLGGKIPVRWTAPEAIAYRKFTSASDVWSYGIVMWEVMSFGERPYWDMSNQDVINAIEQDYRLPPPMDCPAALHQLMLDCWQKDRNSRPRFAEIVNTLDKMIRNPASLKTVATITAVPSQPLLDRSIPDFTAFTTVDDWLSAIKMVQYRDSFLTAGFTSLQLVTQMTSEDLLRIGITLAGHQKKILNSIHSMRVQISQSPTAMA

[5] = target: T2, Ephrin type-B receptor 2 (Homo sapiens) (UniProt P29323); conditions: at 1 µM
T2 sequence (whole entry): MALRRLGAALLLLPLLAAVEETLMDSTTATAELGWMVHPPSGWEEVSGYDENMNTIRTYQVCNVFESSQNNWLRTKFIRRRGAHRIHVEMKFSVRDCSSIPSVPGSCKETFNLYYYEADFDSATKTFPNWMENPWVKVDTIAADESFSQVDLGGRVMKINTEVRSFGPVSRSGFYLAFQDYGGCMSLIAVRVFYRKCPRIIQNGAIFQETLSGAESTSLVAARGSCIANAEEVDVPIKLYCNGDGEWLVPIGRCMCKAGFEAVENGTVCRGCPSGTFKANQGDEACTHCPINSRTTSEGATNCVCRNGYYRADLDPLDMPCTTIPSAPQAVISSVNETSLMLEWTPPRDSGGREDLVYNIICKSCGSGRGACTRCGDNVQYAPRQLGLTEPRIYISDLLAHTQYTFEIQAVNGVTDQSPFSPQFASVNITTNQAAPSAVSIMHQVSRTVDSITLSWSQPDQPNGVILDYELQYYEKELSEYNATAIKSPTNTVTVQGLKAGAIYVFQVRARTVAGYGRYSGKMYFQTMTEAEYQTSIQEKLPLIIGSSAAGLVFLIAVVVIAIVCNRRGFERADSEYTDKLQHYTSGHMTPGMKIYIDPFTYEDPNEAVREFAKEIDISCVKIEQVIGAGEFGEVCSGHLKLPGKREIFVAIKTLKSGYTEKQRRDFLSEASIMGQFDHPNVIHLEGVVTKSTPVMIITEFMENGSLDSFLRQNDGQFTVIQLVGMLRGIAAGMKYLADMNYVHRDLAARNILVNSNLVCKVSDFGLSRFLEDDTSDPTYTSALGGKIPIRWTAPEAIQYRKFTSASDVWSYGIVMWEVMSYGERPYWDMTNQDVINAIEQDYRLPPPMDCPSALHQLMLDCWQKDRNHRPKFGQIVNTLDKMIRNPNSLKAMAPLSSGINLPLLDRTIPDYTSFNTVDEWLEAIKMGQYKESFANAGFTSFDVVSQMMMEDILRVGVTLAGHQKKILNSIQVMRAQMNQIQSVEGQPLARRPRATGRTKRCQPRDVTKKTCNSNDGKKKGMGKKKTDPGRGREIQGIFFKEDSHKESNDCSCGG

[6] = target: Receptor tyrosine-protein kinase erbB-4 (Homo sapiens) (UniProt Q15303); conditions: at 10 µM
[7] = target: T3, Ephrin type-A receptor 3 (Homo sapiens) (UniProt P29320); conditions: at 10 µM
T3 sequence (whole entry): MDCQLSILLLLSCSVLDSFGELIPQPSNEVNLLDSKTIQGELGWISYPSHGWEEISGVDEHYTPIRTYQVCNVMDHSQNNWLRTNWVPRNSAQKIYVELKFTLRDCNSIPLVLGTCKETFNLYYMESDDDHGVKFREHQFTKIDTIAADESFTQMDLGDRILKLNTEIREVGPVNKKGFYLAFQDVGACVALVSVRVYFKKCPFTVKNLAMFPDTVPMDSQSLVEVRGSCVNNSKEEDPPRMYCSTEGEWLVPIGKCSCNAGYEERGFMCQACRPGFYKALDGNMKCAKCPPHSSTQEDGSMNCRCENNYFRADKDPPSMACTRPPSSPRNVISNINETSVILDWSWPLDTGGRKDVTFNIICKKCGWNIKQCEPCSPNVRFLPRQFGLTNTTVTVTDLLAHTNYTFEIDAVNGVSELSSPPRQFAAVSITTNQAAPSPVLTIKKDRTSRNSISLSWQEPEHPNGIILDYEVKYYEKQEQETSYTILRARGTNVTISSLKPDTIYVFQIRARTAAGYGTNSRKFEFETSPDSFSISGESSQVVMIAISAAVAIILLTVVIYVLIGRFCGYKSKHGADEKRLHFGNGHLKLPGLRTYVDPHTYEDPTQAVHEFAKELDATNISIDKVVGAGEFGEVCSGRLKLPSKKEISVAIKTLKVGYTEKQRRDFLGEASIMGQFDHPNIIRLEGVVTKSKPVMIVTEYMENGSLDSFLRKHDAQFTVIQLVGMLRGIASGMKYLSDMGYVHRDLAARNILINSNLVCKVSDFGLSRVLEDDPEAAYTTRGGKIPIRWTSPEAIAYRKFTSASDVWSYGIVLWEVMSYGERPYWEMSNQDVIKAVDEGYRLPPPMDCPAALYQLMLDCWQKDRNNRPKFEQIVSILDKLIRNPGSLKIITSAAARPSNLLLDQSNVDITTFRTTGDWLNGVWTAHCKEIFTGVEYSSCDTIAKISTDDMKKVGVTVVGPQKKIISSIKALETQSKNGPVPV

[8] = target: T4, Ephrin type-A receptor 8 (Homo sapiens) (UniProt P29322); conditions: at 1 µM
T4 sequence (whole entry): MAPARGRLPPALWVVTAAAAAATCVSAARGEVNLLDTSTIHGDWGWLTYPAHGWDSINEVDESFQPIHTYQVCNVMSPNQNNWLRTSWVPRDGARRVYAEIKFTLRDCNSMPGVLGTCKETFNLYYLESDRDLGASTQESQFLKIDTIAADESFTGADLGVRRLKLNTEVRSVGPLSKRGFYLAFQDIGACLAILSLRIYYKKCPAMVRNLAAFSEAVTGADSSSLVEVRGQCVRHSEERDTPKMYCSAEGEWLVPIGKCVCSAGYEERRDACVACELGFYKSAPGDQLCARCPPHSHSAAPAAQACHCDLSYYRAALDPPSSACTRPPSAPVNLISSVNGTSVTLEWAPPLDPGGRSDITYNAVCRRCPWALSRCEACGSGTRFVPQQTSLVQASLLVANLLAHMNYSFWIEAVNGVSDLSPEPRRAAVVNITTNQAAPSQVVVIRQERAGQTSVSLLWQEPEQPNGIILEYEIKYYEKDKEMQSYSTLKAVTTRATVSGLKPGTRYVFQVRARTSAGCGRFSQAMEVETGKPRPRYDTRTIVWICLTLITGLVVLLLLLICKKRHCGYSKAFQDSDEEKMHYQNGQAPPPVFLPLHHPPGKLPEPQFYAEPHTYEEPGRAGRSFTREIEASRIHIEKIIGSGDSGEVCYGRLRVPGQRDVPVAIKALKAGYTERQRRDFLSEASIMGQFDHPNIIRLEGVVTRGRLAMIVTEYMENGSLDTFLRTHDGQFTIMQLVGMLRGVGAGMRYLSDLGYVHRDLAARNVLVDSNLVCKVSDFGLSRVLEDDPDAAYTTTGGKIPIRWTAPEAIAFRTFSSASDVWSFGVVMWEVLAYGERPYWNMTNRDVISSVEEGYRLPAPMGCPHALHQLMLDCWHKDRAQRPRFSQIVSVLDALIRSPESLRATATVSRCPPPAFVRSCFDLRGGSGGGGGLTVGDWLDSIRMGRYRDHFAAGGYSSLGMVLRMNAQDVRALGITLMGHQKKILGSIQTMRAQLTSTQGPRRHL

[9] = target: T4, Ephrin type-A receptor 8 (Homo sapiens); conditions: at 10 µM
[10] = target: T5, Ephrin type-B receptor 3 (Homo sapiens) (UniProt P54753); conditions: at 1 µM
T5 sequence (whole entry): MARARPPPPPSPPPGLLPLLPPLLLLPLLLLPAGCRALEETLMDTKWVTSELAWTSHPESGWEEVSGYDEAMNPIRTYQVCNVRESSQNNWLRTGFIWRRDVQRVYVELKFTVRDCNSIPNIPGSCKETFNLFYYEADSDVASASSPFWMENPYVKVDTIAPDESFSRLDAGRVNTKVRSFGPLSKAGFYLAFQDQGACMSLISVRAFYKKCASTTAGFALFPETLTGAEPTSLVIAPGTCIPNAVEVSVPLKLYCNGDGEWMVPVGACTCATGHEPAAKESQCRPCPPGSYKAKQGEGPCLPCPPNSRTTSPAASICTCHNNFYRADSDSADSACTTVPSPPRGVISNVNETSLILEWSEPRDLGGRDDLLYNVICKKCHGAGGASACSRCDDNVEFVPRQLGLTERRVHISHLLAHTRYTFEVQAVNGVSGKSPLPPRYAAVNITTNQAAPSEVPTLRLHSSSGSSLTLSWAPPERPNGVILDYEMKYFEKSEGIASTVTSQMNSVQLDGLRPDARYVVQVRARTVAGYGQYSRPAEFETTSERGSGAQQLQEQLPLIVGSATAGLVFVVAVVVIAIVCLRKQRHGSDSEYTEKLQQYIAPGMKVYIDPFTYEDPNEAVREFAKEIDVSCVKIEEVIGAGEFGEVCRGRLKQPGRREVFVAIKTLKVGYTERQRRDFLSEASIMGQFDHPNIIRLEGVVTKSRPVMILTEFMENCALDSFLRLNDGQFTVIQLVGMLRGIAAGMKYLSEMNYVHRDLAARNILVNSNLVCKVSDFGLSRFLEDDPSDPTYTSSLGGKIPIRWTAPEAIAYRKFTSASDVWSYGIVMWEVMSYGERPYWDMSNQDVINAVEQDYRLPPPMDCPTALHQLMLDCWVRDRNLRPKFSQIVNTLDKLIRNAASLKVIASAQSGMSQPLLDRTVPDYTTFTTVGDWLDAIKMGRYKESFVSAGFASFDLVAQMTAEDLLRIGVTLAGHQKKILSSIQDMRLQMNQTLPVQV

[11] = target: T5, Ephrin type-B receptor 3 (Homo sapiens); conditions: at 10 µM
[12] = target: T6, Ephrin type-B receptor 4 (Homo sapiens) (UniProt P54760); conditions: at 1 µM
T6 sequence (whole entry): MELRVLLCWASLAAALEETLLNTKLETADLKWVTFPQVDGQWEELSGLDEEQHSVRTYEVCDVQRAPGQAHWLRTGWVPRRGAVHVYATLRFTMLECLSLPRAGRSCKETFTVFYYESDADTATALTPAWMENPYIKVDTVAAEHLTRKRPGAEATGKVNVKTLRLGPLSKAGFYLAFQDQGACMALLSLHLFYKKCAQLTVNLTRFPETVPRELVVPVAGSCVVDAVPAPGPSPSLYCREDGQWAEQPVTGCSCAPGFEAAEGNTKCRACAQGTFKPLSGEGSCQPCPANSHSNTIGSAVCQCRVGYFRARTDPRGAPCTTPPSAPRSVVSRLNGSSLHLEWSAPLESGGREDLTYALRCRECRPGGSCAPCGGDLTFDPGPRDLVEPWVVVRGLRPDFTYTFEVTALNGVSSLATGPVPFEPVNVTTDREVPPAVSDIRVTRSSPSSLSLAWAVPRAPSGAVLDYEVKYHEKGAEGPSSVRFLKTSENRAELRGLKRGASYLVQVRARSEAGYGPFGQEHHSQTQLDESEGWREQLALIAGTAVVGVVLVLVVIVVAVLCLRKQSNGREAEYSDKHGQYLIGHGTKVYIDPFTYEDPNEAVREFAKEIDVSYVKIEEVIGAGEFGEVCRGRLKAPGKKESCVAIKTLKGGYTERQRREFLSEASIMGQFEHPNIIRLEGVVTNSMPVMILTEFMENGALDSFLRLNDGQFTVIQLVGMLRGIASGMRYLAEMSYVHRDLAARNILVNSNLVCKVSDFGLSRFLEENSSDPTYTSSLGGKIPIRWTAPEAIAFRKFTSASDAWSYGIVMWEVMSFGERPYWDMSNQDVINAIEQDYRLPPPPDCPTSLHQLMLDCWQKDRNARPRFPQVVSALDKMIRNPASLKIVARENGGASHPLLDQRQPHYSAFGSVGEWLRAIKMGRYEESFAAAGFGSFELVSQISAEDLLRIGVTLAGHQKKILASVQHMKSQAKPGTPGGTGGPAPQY

[13] = target: T6, Ephrin type-B receptor 4 (Homo sapiens); conditions: at 10 µM

Chain of Ephrin type-A receptor 5 (Homo sapiens) (P54756 whole entry): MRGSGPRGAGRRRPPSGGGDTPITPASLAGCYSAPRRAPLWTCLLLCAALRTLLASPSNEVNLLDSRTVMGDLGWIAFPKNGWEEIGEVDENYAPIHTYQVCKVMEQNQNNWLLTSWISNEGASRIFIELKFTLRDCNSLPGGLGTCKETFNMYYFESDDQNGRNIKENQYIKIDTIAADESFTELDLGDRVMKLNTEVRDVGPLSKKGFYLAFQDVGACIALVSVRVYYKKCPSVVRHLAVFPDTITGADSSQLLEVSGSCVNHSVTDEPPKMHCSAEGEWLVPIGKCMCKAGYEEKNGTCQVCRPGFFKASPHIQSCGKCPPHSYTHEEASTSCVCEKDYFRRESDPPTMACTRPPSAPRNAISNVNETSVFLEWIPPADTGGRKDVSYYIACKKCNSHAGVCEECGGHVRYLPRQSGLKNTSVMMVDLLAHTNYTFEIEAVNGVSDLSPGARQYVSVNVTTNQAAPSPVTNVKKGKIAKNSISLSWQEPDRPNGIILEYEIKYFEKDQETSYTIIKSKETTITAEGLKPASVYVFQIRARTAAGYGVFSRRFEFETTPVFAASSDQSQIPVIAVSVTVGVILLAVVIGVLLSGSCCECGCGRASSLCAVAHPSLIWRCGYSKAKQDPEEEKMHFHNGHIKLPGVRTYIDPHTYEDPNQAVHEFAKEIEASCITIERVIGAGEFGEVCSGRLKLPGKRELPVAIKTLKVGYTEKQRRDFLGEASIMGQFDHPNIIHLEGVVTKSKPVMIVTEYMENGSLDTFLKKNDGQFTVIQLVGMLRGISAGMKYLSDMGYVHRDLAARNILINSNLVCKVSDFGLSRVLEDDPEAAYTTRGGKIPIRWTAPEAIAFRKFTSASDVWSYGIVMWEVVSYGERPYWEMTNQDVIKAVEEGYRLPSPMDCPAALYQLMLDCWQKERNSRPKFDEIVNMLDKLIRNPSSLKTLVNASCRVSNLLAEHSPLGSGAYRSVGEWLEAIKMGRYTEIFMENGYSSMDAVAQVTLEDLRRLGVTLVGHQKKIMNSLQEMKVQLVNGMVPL
Chain of Receptor tyrosine-protein kinase erbB-4 (Homo sapiens) (Q15303 whole entry): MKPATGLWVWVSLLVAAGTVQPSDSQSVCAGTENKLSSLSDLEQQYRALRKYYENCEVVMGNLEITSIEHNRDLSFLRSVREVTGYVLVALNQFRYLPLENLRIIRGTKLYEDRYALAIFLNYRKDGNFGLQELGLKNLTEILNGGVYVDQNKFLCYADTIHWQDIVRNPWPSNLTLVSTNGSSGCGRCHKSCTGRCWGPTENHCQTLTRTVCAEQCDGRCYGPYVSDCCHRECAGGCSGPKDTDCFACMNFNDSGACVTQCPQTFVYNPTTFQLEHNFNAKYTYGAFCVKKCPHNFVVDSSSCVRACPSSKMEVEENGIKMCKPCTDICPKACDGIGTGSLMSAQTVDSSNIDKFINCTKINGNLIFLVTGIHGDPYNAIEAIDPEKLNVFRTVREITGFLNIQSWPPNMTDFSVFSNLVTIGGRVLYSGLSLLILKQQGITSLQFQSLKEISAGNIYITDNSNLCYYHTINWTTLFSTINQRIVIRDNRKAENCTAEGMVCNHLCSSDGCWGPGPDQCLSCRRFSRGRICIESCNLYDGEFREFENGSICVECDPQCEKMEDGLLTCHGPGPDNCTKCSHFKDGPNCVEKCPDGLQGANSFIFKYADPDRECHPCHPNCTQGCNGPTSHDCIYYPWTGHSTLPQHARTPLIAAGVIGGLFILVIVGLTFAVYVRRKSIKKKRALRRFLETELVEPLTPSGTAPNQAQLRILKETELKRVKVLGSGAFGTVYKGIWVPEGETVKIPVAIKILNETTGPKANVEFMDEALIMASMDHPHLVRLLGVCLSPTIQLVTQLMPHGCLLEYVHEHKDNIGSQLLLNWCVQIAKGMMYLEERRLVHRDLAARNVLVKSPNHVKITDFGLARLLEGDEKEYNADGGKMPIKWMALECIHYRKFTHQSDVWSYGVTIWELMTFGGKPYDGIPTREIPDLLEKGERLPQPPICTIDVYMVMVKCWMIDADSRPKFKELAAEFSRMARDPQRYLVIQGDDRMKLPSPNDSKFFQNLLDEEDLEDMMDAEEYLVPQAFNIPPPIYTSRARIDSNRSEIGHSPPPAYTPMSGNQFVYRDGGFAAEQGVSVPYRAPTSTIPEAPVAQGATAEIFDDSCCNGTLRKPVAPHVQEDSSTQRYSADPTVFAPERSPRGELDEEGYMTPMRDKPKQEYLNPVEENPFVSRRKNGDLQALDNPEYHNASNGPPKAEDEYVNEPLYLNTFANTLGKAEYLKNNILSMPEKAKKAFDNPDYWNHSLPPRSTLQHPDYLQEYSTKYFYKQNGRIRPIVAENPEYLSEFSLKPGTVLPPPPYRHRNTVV
Chain of Ephrin type-A receptor 7 (Homo sapiens) (Q15375 28-998 limits assumed): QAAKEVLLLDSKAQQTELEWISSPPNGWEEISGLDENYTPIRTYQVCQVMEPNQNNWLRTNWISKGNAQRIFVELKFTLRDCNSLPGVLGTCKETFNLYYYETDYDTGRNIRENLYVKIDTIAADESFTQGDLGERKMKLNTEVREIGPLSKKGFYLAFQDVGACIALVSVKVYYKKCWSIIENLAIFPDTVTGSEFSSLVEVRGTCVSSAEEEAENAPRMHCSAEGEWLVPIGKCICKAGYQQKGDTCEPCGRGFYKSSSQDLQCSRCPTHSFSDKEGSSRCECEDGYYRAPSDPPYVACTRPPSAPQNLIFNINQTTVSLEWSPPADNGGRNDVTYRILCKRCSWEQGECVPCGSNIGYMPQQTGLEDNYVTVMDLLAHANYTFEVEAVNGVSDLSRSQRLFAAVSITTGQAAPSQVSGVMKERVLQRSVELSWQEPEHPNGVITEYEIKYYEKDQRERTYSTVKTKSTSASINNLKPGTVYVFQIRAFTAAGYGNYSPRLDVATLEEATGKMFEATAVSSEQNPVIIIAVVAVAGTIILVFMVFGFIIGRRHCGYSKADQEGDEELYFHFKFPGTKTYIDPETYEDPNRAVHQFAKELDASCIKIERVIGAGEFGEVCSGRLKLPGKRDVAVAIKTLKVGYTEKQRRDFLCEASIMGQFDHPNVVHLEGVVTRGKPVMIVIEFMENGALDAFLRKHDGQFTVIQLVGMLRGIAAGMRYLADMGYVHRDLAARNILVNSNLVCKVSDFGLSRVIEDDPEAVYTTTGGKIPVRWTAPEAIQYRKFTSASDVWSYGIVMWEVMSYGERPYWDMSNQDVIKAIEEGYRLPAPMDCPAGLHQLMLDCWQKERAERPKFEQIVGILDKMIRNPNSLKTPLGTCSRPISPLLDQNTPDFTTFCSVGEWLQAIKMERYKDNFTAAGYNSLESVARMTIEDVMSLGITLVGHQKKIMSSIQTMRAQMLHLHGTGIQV

With `O=c1c(-c2ccc(F)cc2)c(-c2ccncc2)[nH]n1-c1ccc(Cl)cc1` the residual activity [1] was 119%, the residual activity [2] was 82% and the residual activity [3] was 100%. For the same compound, the residual activity [4] was 128%, the residual activity [5] was 121% and the residual activity [6] was 34%.

`CC(C)N(CCC(=O)c1ccc2ccccc2c1)Cc1ccccc1` gave a residual activity [7] of 85% and a residual activity [6] of 78%.

For `O=C1NC(=O)C(c2cn(CCCO)c3ncccc23)=C1c1cnccn1`, the residual activity [7] was 92%, the residual activity [8] was 99% and the residual activity [9] was 94%. The residual activity [10] was 94% (inactive), the residual activity [11] was 99% and the residual activity [12] was 92%. For the same compound, the residual activity [13] was 98%.
